# Measured values reported in PubChem BioAssay AID900 (National Center for Advancing Translational Sciences (NCATS), 2007).
# Several values for one entry are separate records, joined by “and”; a condition that tells them apart may be missing. Equal entries are not always repeated. The whole screen tested about 75,000 compounds, of which about 20 (0.03%) were called active. Inconclusive results (about 1%) are left out. The list is a sample of the results. Unmarked numbers belong to inactive results. The call rests on the fitted dose curve; in most records, active means well fitted inhibition curve with a large enough effect; inconclusive means small, poorly fitted or top-dose-only effect; inactive means flat fitted curve, though single readings scatter.
# Target: Caspase-1 (Homo sapiens) (UniProt P29466)
# Experiment: qHTS Assay for Allosteric/Competitive Inhibitors of Caspase-1;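 further: plate controls were vehicle for no effect and no substrate for full effect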
# Conditions: Caspase-1 enzyme, Ac-WEHD-AFC fluorogenic rate; series mostly up to 57.5 µM; activity change, negative = inhibition: at the top concentration
# Source text: NIH Molecular Libraries Screening Centers Network [MLSCN]
# NIH Chemical Genomics Center [NCGC]
# PI Name: Dr. James Wells,
# Dr. Enrique Perez-Paya, Dr.Janice Williams, Dr. Dennis Wolan, a person
# The caspases (Cysteine Aspartyl Protease) comprise a related family of 14 dimeric proteases that are critical mediators of apoptosis (programmed cell death) and inflammation. The caspases represent an important class of drug targets for stroke, ischemia, cancer and inflammatory diseases. […] One goal of this project was to identify compounds that act as allosteric inhibitors via stabilizing the procaspase form of the enzyme. Previous work in Well's laboratory has shown that such allosteric inhibitors can be identified and these act by binding at the dimer interface of enzyme (Hardy, Lam et al., 2004).
# The biochemical assay was configured using purified caspase 1 at a high enzyme concentration to promote formation of the homodimers and thus facilitate the identification of allosteric inhibitors. The overall goal was to identify reversible inhibitors with better drug-like properties than the currently available set of aspartyl-containing peptidomimetics that covalently bind the active site. Caspase 1 was assayed using the profluorescent substrate Ac-WEHD-AFC. After initiation of the assay with substrate the plates were rapidly read using an automated robotic system (Kalypsys, Inc.) to maintain consistent timing. A kinetic mode of detection was used where the initial rate was collected (estimated final product formation was ~10%). Compounds were screened as a concentration-titration series that ranged from 57 uM to 0.7 nM. Below is the protocol used for caspase 1.
# NCGC Assay Protocol Summary:
# Caspase 1 was prepared in buffer (50 mM HEPES pH 7.5, 50 mM KCl, 200 mM NaCl, 10 mM DTT, 0.1% CHAPS) at a concentration of 66.6 nM and 3 uL was dispensed to all wells using black solid Kalypsys 1536-well plates. 20 nL of DMSO containing compounds was added using a pin-tool (Kalypsys Inc.) to columns 5-48. Then 20 nL of DMSO solution from a control plate was added to columns 1-4. Controls were: Column 1, 16 point titration with each concentration in duplicate (1:1 dilutions in DMSO; final starting concentration was 57 uM) of the caspase 1 inhibitor Ac-WEHD-CHO (Alexis Biochemicals); Column 2, a 16 point titration with each concentration in duplicate of the free AFC fluorophore prepared in DMSO (Alexis Biochemicals), final starting was 40 uM; Column 3 neutral (DMSO only) control; Column 4: DMSO alone, to serve as a negative control (no substrate was added). Then 1 uL of 20 uM the substrate Ac-WEHD-AFC (Alexis Biochemicals) prepared in the same buffer was dispensed to all wells except columns 2 and 4 and the plates were immediately transferred (< 1 min) to the Viewlux. The plates were then exposed using 405 nm excitation/520 nm emission filters for 4 sec and read at 20 sec intervals for 3 min. Final enzyme concentration was 50 nM and the final substrate concentration was 5 uM.
# Concentration-response curves were fitted to the data calculated from slope of the linear regression of fluorescent intensity versus time (the rate). The concentration-effect curves were then classified based on curve quality (r2), response magnitude and degree of measured activity. […] Inconclusive compounds had appreciable concentration-dependent effects on both the measured rate and the interpolated basal fluorescence intensity at the start of the reaction but where the basal fluorescent intensity was marginal (e.g. < 10-fold). Inconclusive compounds also encompass highly fluorescent compounds (>100-fold increases in fluorescent intensities values relative to controls) where artificial concentration-dependent decreases in the rate occurred at high compound concentrations due to fluorescent interferences.
# Keywords: Caspase 1, proteases, profluorescent, MLSMR, MLSCN, NIH Roadmap, qHTS, NCGC
row,SMILES,"activity change, negative = inhibition"
1,O=C(Oc1cc(OC(=O)c2ccccc2)c2c(c1)OC(c1ccc(OC(=O)c3ccccc3)c(OC(=O)c3ccccc3)c1)[C@@H](OC(=O)c1ccccc1)C2)c1ccccc1 (stereo partly specified),0.115%
2,O=C(/C(=N\O)n1cncn1)c1ccc(Br)cc1Br,-2.02%
3,CCC1(C)CC(=O)NC1=O (stereo unspecified),-1.26%
4,Cc1c(S(=O)(=O)O)oc2c1C(=O)C(=O)c1c-2ccc2c1CCCC2(C)C,1.46%
5,Cc1ccc(Cc2nc(-c3cccc(C)c3)no2)cc1,-1.38%
6,N#CCC(=O)NC(=O)NCC1CC1,-0.863%
7,CCCCC/C=C/C=C/C=O,-1.41%
8,Cc1noc(C)c1CSc1nnc2ccc3ccccc3n12,0.876%
9,COc1ccc(/C=C/C(=O)c2ccc(OC)cc2O)cc1,-5.59% [at 11.5 µM]
10,CCC(CCC(C)C1CCC2C3CC=C4CC(O)CC[C@@]4(C)C3CC[C@@]12C)C(C)C (stereo partly specified),0.733%
11,Nc1nc2nc(Cl)[nH]c2c(=O)[nH]1,0.386%
12,COc1ccc(N2C(=O)C3CCCN3C2c2cccc(OC)c2)cc1 (stereo unspecified),-4.74%
13,COc1ccccc1OCCNCC(O)COc1cccc2[nH]c3ccccc3c12 (stereo unspecified),-1.42%
14,Clc1ccc(C2[C@H]3CN(CC4CCCCC4)[C@H](c4ccccc4)C34CC2(c2cccnc2)C4)cn1 (stereo partly specified),-0.723%
15,COC1C[C@@H](O[C@@H]2C(C)C(=O)OC(C)C(C)C(O)C(C)C(=O)[C@@]3(CO3)CC(C)C(OC3OC(C)CC(N(C)C)C3O)C2C)OC(C)[C@@H]1O (stereo partly specified),1.99%
16,COc1ccc(C2C(C#N)=C(N)Oc3cc(N)ccc32)cc1OC (stereo unspecified),-19%
17,CO[C@@H]1COC(=O)[C@H](Cc2ccccc2)NC(=O)C/C=C\[C@@H](C)[C@H](OC)COC(=O)[C@@H](C)NC(=O)C/C=C\[C@H]1C,0.468% [at 11.5 µM] and -0.511% [at 11.5 µM]
18,C=C(C)C1CC=C(CO)CC1 (stereo unspecified),2.78%
19,C[C@@H]1O[C@@H](OC[C@H]2O[C@@H](Oc3c(-c4cccc(O)c4O)oc4cc(O)cc(O)c4c3=O)[C@H](O)[C@@H](O)[C@@H]2O)[C@H](O)[C@H](O)[C@H]1O,-0.0137%
20,BrC1C(Br)C(Br)C(Br)C(Br)C1Br (stereo unspecified),-2.73%
21,CC1(C)OC(C(O)(c2ccccc2)c2ccccc2)C(C(O)(c2ccccc2)c2ccccc2)O1 (stereo unspecified),-8.99% [at 11.5 µM]
22,CCOc1ccc(Cn2nnc(C(=O)NCc3ccccc3)c2N)cc1,0.482%
23,CC1C(O)CC2C(C(=O)O)=CO[C@@H](O[C@H]3OC(CO)C(O)C(O)C3O)C21 (stereo partly specified),0.43%

row,SMILES,"activity change, negative = inhibition"
1,Cc1cccc2c3c(ccc12)C1=C(C(=O)C3=O)C(C)CO1 (stereo unspecified),-14.2%
2,C[C@@H]1CC[C@H]2[C@H](C)[C@H]3[C@H](C[C@H]4[C@@H]5CC=C6C[C@@H](O)CC[C@@]6(C)[C@@H]5C[C@@H](O)[C@]34C)N2C1,-2.52% [at 11.5 µM]
3,Cn1c(SCC(=O)N2CCOCC2)nnc1-c1ccc(NC(=O)c2ccccc2F)cc1,-3.47%
4,CC1CCCN(C(=O)c2ccc3c(c2)C(=O)N(CCC2=CCCCC2)C3=O)C1 (stereo unspecified),-3.35%
5,CC(C)c1ccc(NC(=O)NC2CCCCC2)cc1,-2.93%
6,Nc1nc2[nH]c(=O)c(=O)[nH]c2c(=O)[nH]1,-0.495%
7,COC(=O)[C@@H]1C[C@H]2CC[C@H](O)C[C@H]2N1Cc1ccc(N2CCN(C)CC2)cc1,-0.142%
8,CC1O[C@@H](Oc2c(-c3ccc(O)c(O)c3)oc3cc(O)cc(O)c3c2=O)C(O)C(O)C1O (stereo partly specified),1.13%
9,Cc1csc(-c2nc3ccccc3n2C)n1,1.13%
10,Brc1cc(Br)c(Oc2cc(Br)c(Br)cc2Br)cc1Br,-0.535%
11,O=C(O)c1ccc(Cl)c(S(=O)(=O)Nc2ccccc2Cl)c1,0.638%
12,CC(=O)OCC1OC(C#Cc2ccccc2Cl)C=CC1OC(C)=O (stereo unspecified),-0.455% [at 11.5 µM]
13,C[C@@H]1/C=C\CC(=O)OC[C@H]2O[C@@H](C=C[C@@H]2O)[C@H](C)/C=C\CC(=O)OC[C@H]2O[C@H]1C=C[C@@H]2O,0.74% [at 11.5 µM]
14,CC1CC[C@@]23CCC4(C)[C@@]5(C)CCC6C(C)(C)C(O)CC[C@@]6(C)C5C=C[C@@]4(OC2=O)C3C1C (stereo partly specified),-0.0985%
15,CC(C)C1=CC2=CC[C@@H]3[C@](C)(CO)CCC[C@]3(C)C2CC1 (stereo partly specified),-2.25%
16,COc1ncnc2sc3c(c12)CCCC3,-4.32%
17,CN1CCC(CNC(=O)c2ccc(-n3c(=O)c(=O)[nH]c4ccccc43)cc2)CC1,-3.85%
18,O=C(O)[C@@H]1[C@@H](C(=O)O)[C@]23C[C@@]2(C(=O)O)[C@]2(C(=O)O)CCC3=C3CCCC312,-0.0959% [at 11.5 µM]
19,CN(C)Cc1c(C#N)c2ccccc2n1C,-0.283%
20,COCc1nnc(NC(=O)CS(=O)(=O)Cc2ccccc2)s1,1.32%
21,CC(C)=CC1C(C(=O)O)C1(C)C (stereo unspecified),2.02%
22,CCC1=C(OC(=O)N(CC)CC)N2C(=O)OC(=NCC3CC3)[C@]2(C)[C@H]2C1=CC[C@H]1C(=O)N(CC(=O)OC)C(=O)[C@H]12,-1.41%
23,CN1CCc2nc(-c3ccccc3)c(-c3ccccc3)cc2C1,-1.85% [at 11.5 µM]
